Compound activity (PubChem BioAssay)
KLK7 zymogen act = proKLK7 zymogen activators, primary screen, biochemical, fluorescence intensity; AID 652039, 2013; hit rate 0.9% among 370,000; Kallikrein-7 (Homo sapiens), P49862; activation, % at 7 µM; purified proKLK7, EDANS-DABCYL substrate fluorescence; 100% is mature enzyme control, 0% vehicle;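 active = activation above the mean of all tested compounds plus 3 SD, computed per campaign excluding outliers beyond control limits, cut at about 13% in these data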
ADAM10 inh = human ADAM10 inhibitors, primary screen, biochemical, QFRET, HTS; Disintegrin and metalloproteinase domain-containing protein 10 (Homo sapiens), O14672; recombinant ADAM10, EDANS/DABCYL FRET peptide cleavage, 3 h; inhibition, % at 7 µM; hit rate 0.62% among 370,000;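 active = inhibition above a per-campaign cutoff equal to the mean of compounds falling between control-based bounds plus 3 SD, cut at about 20% in these data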;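 also: 0% = DMSO wells while the 100% control is not disclosed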
Target sequence (O14672 214-748 limits assumed): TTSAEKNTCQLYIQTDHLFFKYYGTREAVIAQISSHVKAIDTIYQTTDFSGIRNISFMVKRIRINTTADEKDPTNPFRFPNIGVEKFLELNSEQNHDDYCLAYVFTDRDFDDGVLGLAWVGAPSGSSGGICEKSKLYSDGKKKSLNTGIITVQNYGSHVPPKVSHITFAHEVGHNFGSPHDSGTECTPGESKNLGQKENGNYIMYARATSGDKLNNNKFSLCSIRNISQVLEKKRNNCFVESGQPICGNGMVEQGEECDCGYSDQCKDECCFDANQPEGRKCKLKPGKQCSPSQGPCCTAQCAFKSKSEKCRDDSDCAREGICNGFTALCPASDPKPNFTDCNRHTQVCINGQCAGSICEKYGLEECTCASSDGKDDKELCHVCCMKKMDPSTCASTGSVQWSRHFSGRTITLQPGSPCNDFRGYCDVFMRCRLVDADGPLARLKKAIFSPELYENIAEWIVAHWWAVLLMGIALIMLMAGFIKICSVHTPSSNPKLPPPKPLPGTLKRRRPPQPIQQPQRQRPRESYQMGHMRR
ADAM17 inh = ADAM17 inhibitors, primary screen, biochemical, QFRET; recombinant ADAM17, EDANS/DABCYL FRET peptide cleavage; Disintegrin and metalloproteinase domain-containing protein 17 (Homo sapiens), P78536; hit rate 0.83% among 370,000; inhibition, % at 6.95 µM;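 active = inhibition above the mean of compounds lying between control limits plus 3 SD, set per campaign, cut at about 8.5% in these data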;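 also: 0% = DMSO-only wells as the low control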
sPLA2-III inh = human group III sPLA2 inhibitors, primary screen, biochemical, QFRET, BODIPY PC-A2 liposome substrate; Group 3 secretory phospholipase A2 (Homo sapiens), Q9NZ20; QFRET BODIPY PC-A2 liposome hydrolysis, fluorescence; inhibition, % at 12.2 µM; hit rate 0.56% among 370,000; AID 743126, 2013;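 active = inhibition above mean plus 3 SD of compounds lying within the high and low control bounds, cut at about 19% in these data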;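 also: 0% = median of test compound wells and 100% = no enzyme DMSO wells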
NRP1-CendR mod = modulators of CendR peptide binding to NRP-1, primary screen, biochemical, fluorescence polarization, uHTS; Neuropilin-1 (Homo sapiens), O14786; FAM-RPARPAR peptide binding to NRP-1; inhibition, % at 25 µM; hit rate 0.85% among 360,000; AID 602438, 2012;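 active = inhibition or corrected inhibition above about 18%, plus a signal ratio from 0.5 to 1.5, limit read from the data, passing the limit was not always enough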
ADAM10 confirm = human ADAM10 inhibitors, confirmation, biochemical, QFRET, triplicate | shares compounds with ADAM10 inh | ADAM10 QFRET peptide cleavage, EDANS fluorescence | inhibition, % at 6.95 µM | hit rate 1% among 2,100 | AID 743208, 2013;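 active = inhibition above about 20% chosen separately for each screening run, limit read from the data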;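 also: 0% = DMSO wells and 100% = marimastat wells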
ADAM17 counter = ADAM17 inhibitors, counter-screen for ADAM10 exosite inhibitor project, biochemical, QFRET, high throughput | shares compounds with ADAM10 inh | inhibition, % at 6.95 µM | ADAM17 QFRET peptide cleavage, EDANS fluorescence | hit rate 0.5% among 2,100 | AID 743214, 2013;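 active = mean triplicate inhibition above the solvent-only control wells' mean plus 3 SD, cut at about 12% in these data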;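 also: 0% = DMSO wells and 100% = marimastat wells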
The depositor's hits bear a star; nt = not tested or not shown. This is a sample that favours compounds with a hit; in the whole collection about 3.4% have one here.

SMILES	KLK7 zymogen act	ADAM10 inh	ADAM17 inh	sPLA2-III inh	NRP1-CendR mod	ADAM10 confirm	ADAM17 counter
Cc1cccc(OCc2n[nH]c(=S)n2C2CCCCC2)c1	0	21*	6	13	8	0	0
COc1ccc(-c2csc(NC(CO)c3nc4ccccc4n3CCOCCO)n2)cc1 (stereo not given)	1	-2	-1	-24	-10	nt	nt
CCNCC(=O)Nc1c(C)cccc1C	0	4	-5	-3	-2	nt	nt
N#Cc1nc(COc2ccccc2F)oc1NCCc1ccccc1	0	22*	5	-24	-10	5	0
C#CCNC(=O)C[C@@H]1C(=O)N2CCCC3=C2[C@@]1(C(=O)OCC)CCC3	0	-11	-9	7	nt	nt	nt
CCOC(=O)CC[C@@]1(C(=O)OCC)C[C@@H](CC(=O)NCc2ccc(C)o2)C(=O)N2CCCC=C21	0	-10	-2	-5	nt	nt	nt
NC(=O)c1ccc(Cl)c2ccccc12	0	2	1	-1	1	nt	nt
CSc1ccc(S(=O)(=O)Nc2ccc3c4c(cccc24)CC3)cc1	0	20*	7	-37	-12	10	3
NC(=O)c1cc2ccccc2oc1=NCc1ccccc1	2	-46	-16	-1	-13	nt	nt
CSc1nc(O)c(C(c2cccc([N+](=O)[O-])c2)c2c(O)nc(SC)[nH]c2=O)c(=O)[nH]1	0	81*	-1	1	7	-1	0
O=C(CCc1ccc(S(=O)(=O)NCCc2ccccc2)cc1)N1CCN(Cc2ccc3c(c2)OCO3)CC1	1	21*	4	-47	1	6	2
N#Cc1c(NC(=O)CSc2n[nH]c(N)n2)oc(-c2ccccc2)c1-c1ccccc1	0	20*	7	-35	14	4	3
Cc1ccc(NCC(=O)Nc2cccc(S(=O)(=O)N(C)C)c2)cc1S(=O)(=O)N1CCCCCC1	0	24*	8	-32	-1	2	0
C[C@@H]1COc2cc(Br)ccc2S(=O)(=O)N1Cc1cn(Cc2ccc(F)cc2)nn1	0	1	-1	2	nt	nt	nt
O[C@H](COc1ccc(C(F)(F)F)cc1)CN1CCC(C(O)(c2ccccc2)c2ccccc2)CC1	0	16	8	-18	nt	nt	nt
Cc1ccc(NC(=O)c2cccc(S(=O)(=O)N(C)c3ccccc3)c2)cc1S(=O)(=O)N1CCOCC1	1	21*	8	-24	-2	4	1
Cc1ccc(Cl)cc1NS(=O)(=O)c1ccccc1	0	-1	-1	-13	-59	nt	nt
O=C(OCN1C(=O)c2ccccc2C1=O)c1ccc(Cl)nc1	0	1	-5	5	9	nt	nt
CCCCCCCCN1C(=O)[C@@H](CC(=O)NCCCN2CCCC2=O)C[C@@]2(C(=O)OC)C1=C[C@H](COCc1ccccc1)O[C@@H]2C	1	-1	-1	-8	nt	nt	nt
CCCCNS(=O)(=O)c1ccc2nc(SCC(N)=O)[nH]c2c1	0	1	-7	-1	-9	nt	nt
CC(C)Oc1ccc(NC(=O)c2ccncc2)cc1	0	78*	-1	1	11	-2	0
COc1cccc(/C(=N/O)C2CC2c2ccc(Cl)cc2)c1 (stereo not given)	1	22*	7	2	-5	6	1
CC(C)N1CCC(n2nccc2NC(=O)c2ccc3c(c2)OCO3)CC1	-1	0	3	6	16	nt	nt
S=c1nc2ccccc2c2nc(-c3ccccc3)[nH]n12	0	21*	2	-11	-18	-3	-1
Cc1cccc(-c2cccc3c4c([nH]c23)[C@@H]2C[C@H]3[C@@H](C(=O)N2CC4)[C@H](C)ON3C)c1	-15	-183	-57	-7	nt	nt	nt
SMILES	KLK7 zymogen act	ADAM10 inh	ADAM17 inh	sPLA2-III inh	NRP1-CendR mod	ADAM10 confirm	ADAM17 counter
CCCc1c(Cc2cccc(F)c2)ncn1CCc1ccccc1OC	0	46*	-1	-3	nt	1	1
O=C(NNC(=S)Nc1ccc(Cl)cc1Cl)c1ccncc1	0	21*	7	1	-6	3	0
CCOC(=O)CC[C@@H]1CC[C@]2(CCCN(C(=O)C3CCCCC3)C2)O1	0	-4	-5	12	nt	nt	nt
COc1ccccc1-c1cccc2c3c([nH]c12)[C@@H]1C[C@H]2[C@@H](C(=O)N1CC3)[C@H](C)ON2C	0	-129	-36	-14	nt	nt	nt
CCOC(=O)/C=C/C(=O)Nc1ccc(Oc2ccccc2)cc1	0	21*	1	-7	-11	2	0
O=C(Cn1ncc2c1-c1ccccc1OC2)Nc1ccc(S(=O)(=O)N2CCCCC2)cc1	0	22*	10*	-31	0	7	2
CCN(CC)c1ccc(C(=O)NNC(=O)CCNC(=O)c2ccccc2)cc1	0	-8	1	-3	0	nt	nt
O=C1OCCN1C(=O)[C@H]1[C@H](c2ccc([N+](=O)[O-])cc2)C(c2cccc(Cl)c2)=NN1c1ccccc1	-1	42*	17*	-16	14	13	5
COc1ccc(N2CCN(c3oc(COc4ccccc4Cl)nc3C#N)CC2)cc1	0	4	-1	1	0	nt	nt
COc1ccc(-c2csc(NC(=O)c3c(OC)cccc3OC)n2)cc1	-3	30*	2	-1	10	7	1
C=CCn1c(COc2ccccc2)nnc1SCC(=O)Nc1ccc(Oc2ccccc2)cc1	0	21*	6	-13	nt	3	0
C[C@H]1[C@@H](N(C)C)CC[C@@]23CCCN2C(=O)CCC[C@@H]13	nt	-3	-2	2	nt	nt	nt
